This is a sample that favours compounds with a hit; in the whole collection about 2% have one here.
B2AR ag – activates human beta-2 adrenergic receptor causing internalization | response, % (concentration not given with the values) | hit rate 0.43% among 340,000 | Am2.2-beta2AR cells, FAP receptor internalization, flow cytometry | P07550;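 active means response above a set limit, near 3 SD of response in nonfluorescent compounds, cut at about 42% in these data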
NOD2 RIPK2 PPI – NOD2-RIPK2 protein interaction inhibition | O43353 | CHO BLA complementation NOD2-RIPK2, CCF4 ratio | inhibition, % at 4.98 µM | hit rate 0.38% among 360,000; in the data active means inhibition above about 21%;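 further: 0% = vehicle only and 100% = reference blocker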
ABHD5-PLIN5 inh – inhibitors of human ABHD5-perilipin-5 interaction. Q00G26+Q8WTS1. Split G. princeps luciferase complementation, luminescence, 4 h. inhibition, % at 4 µM. hit rate 0.78% among 360,000;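 active means inhibition above the mean inhibition across every tested compound plus 3 SD, cut at about 22% in these data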;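 further: 0% = DMSO only wells and the 100% control is not disclosed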
Granule exo inh – blocks lytic granule exocytosis; inhibition, % at 10 µM; TALL-104 LAMP-1 surface exposure, flow cytometry; cells stimulated with thapsigargin and PMA; hit rate 0.66% among 360,000;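 active means inhibition above about 55%, limit read from the data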
TLR9-MyD88 block – inhibitors of human TLR9-MyD88 binding | Q9NR96+Q99836 | AID 504734 | inhibition, % at 4.98 µM | CHO BLA complementation TLR9-MyD88, CCF4 FRET ratio | hit rate 0.21% among 340,000;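 active means inhibition above the mean over all tested compounds plus 3 SD, cut at about 21% in these data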;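 further: 0% = DMSO only wells and 100% = clavulanate BLA inhibitor control wells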
TLR4 MyD88 comp – inhibitors of human TLR4-MyD88 binding | HeLa CL3-4 TLR4/MyD88 BLA complementation, FRET ratio | AID 861 | inhibition, % at 8.4 µM | O00206+Q99836 | hit rate 0.18% among 200,000; in the data active means inhibition above about 25%;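 further: 0% = vehicle and 100% = reference inhibitor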
NOD2 RIPK2 conf – confirmation of human NOD2-RIPK2 interaction inhibitors; shares compounds with NOD2 RIPK2 PPI; CHO cells, NOD2-RIPK2 BLA complementation, CCF4 FRET; inhibition, % at 4.98 µM; hit rate 70% among 1,200; AID 624370;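 active means mean inhibition across replicates above a set limit taken from the earlier primary screen, cut at about 21% in these data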;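 further: 0% = DMSO-only wells and the high end = clavulanate BLA-blocked wells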
NOD2 BLA counter – NOD2-RIPK2 counterscreen BLA reporter activity; inhibition, % at 4.98 µM; shares compounds with NOD2 RIPK2 PPI; hit rate 57% among 1,200; CHO BLA reporter, CCF4 FRET ratio; AID 624371;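 active means mean inhibition above the low-control mean inhibition plus three low-control SD, cut at about 11% in these data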;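 further: 0% = DMSO only wells and 100% = clavulanate high control wells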
An asterisk follows results filed as active; nt = not tested or not shown.

SMILES	B2AR ag	NOD2 RIPK2 PPI	ABHD5-PLIN5 inh	Granule exo inh	TLR9-MyD88 block	TLR4 MyD88 comp	NOD2 RIPK2 conf	NOD2 BLA counter
COc1ccc(N(C(=O)c2snc(C(N)=O)c2N)C(C(=O)NCc2ccc(F)cc2)c2ccc(C)o2)c(OC)c1 (configuration not stated)	-2	-11	8	15	-7	nt	nt	nt
O=C1/C(=C\c2cccnc2)CCc2ccccc21	-4	-6	14	-6	2	11	nt	nt
COc1ccccc1/C=C(/NC(=O)c1ccc(Cl)cc1Cl)C(=O)O	5	32*	-1	2	7	-7	7	1
Cc1ccc(S(=O)(=O)N2CCC(C(=O)OCC(=O)N3C(C)CCCC3C)CC2)cc1C (configuration not stated)	nt	3	-12	10	-8	nt	nt	nt
CN(C)c1ccc(/C=C(\C#N)C(=O)NCc2ccco2)cc1	nt	nt	nt	nt	nt	2	nt	nt
COC(=O)c1ccccc1NC(=O)c1ccccc1OC	-9	-5	-5	-1	-6	-7	nt	nt
CCOc1ccccc1NC(=O)c1nc(S(=O)(=O)Cc2cccc(C)c2)ncc1Cl	18	-14	8	48	-5	nt	nt	nt
N#CC(=C1C=CC(=NO)C(Cl)=C1)c1ccccc1	nt	32*	1	2	nt	nt	39*	14*
Cn1cc(-c2csc(C(O)c3ccc(F)cc3)n2)cn1 (configuration not stated)	nt	0	7	-2	nt	nt	nt	nt
O=c1[nH]c2cc3c(cc2cc1CN(Cc1nnnn1CC1CCCO1)C1CCCCC1)OCO3 (configuration not stated)	-1	22*	-5	1	20	14	4	0
O=C1c2ccccc2C(c2nnnn2-c2ccc3c(c2)OCCO3)N1Cc1cccnc1 (configuration not stated)	nt	-8	6	-9	nt	nt	nt	nt
COC(=O)[C@]12CCCCC=C1N(Cc1ccc3c(c1)OCO3)C(=O)[C@H](CC(=O)NCCC(C)C)C2	nt	0	-13	-13	nt	nt	nt	nt
O=C(Nc1ccc(S(=O)(=O)N2CCCC2)cc1)c1ccc([N+](=O)[O-])o1	34	23*	8	-18	2	nt	27*	21*
Cc1ccc(/C=C2\C(=O)NC(=O)N2C)o1	10	-12	16	0	-6	nt	nt	nt
CCCCCNC(=O)C(c1cc2ccccc2o1)n1c(=O)c(-c2cc3ccccc3[nH]2)nc2ccccc21 (configuration not stated)	nt	48*	-6	13	nt	nt	43*	66*
O=[N+]([O-])c1cc(S(=O)(=O)N2CCCCCC2)ccc1F	50*	30*	4	1	18	12	54*	4
CSCCC(C(=O)NCc1ccccc1)n1c(Cc2cc(F)cc(F)c2)nc2ccccc21 (configuration not stated)	nt	-8	-4	-8	nt	nt	nt	nt
O=C(NCCN1C(=O)S/C(=C\c2ccc(Cl)c(Cl)c2)C1=O)c1cnccn1	-4	-1	3	-7	-4	5	nt	nt
COCCN(C(=O)COC(=O)CCCc1c[nH]c2ccccc12)c1c(N)n(Cc2ccccc2)c(=O)[nH]c1=O	-4	3	4	-4	-4	nt	nt	nt
O=C(Nc1cccnc1)C1Cc2c(-c3ccco3)ccnc2O1 (configuration not stated)	nt	9	5	-2	nt	nt	nt	nt
CCOc1c(Br)cc(Br)cc1/C=C1\SC(N)=NC1=O	2	32*	3	-11	4	nt	3	-3
O=[N+]([O-])c1ccc(CSc2ccc(S(=O)(=O)N3CCCCCC3)cn2)cc1	1	-104	-11	0	-3	nt	nt	nt
O=C(NC1CCCCC1)C(c1ccccc1)n1c(=O)c(-c2cc3ccccc3[nH]2)nc2ccccc21 (configuration not stated)	nt	44*	-1	1	nt	nt	40*	66*
CCCCCNC(=O)C(c1ccc(-c2ccccc2)cc1)n1c(=O)c(-c2cc3ccccc3[nH]2)nc2ccccc21 (configuration not stated)	nt	25*	1	-3	nt	nt	37*	64*
Cn1nc(-c2ccccc2)c(C(=O)Nc2ccc(Cl)cc2)c1Cl	-2	3	8	0	6	6	nt	nt
SMILES	B2AR ag	NOD2 RIPK2 PPI	ABHD5-PLIN5 inh	Granule exo inh	TLR9-MyD88 block	TLR4 MyD88 comp	NOD2 RIPK2 conf	NOD2 BLA counter
Cc1ccc(-n2nc3c(N4CCC(C(=O)NCc5ccccc5C)CC4)nnc(C)c3c2C)cc1	16	24*	12	31	6	nt	36*	7
O=c1[nH]c2cc3c(cc2cc1CN(Cc1nnnn1CC1CCCO1)C1CCCC1)OCO3 (configuration not stated)	4	39*	-3	-2	18	-3	-5	1
O=C(N/N=C/c1c(O)n(-c2ccccc2Cl)c(=O)c2ccccc12)C1COc2ccccc2O1 (configuration not stated)	-28	23*	-4	-1	14	10	26*	39*
COc1ccc([N+](=O)[O-])c(S(=O)(=O)c2ccccc2)n1	51*	33*	53*	27	nt	nt	59*	-4
Cn1c(CSc2nc3ccccc3n2C)nc2ccccc21	-6	2	3	0	0	-6	nt	nt
Cc1ccc(S(=O)(=O)NCCN2CCOCC2)c(C)c1C	13	72*	-4	2	-3	-8	-6	-7
CCOC(=O)c1ccc(NC(=O)COc2ccc(CNCCO)cc2OCC)cc1	4	-11	-8	0	4	-7	nt	nt
COC(=O)C[C@H](NC(=O)Cn1cc(C)c(=O)[nH]c1=O)C(=O)OC	-3	-1	-4	2	7	nt	nt	nt
Cc1c(C(=O)NCc2ccccc2C(F)(F)F)sc(=O)n1Cc1ccc(Cl)c(Cl)c1	nt	-1	-10	4	nt	nt	nt	nt
Cc1cccc(C(=O)Nc2ccc(C(=O)/C=C/c3ccncc3)cc2)c1	60*	56*	91*	40	9	nt	76*	2
Cc1c(O)ccc2cc(S(=O)(=O)c3ccccc3)c(=O)oc12	4	34*	-1	-8	-1	nt	33*	58*
COC(=O)COc1cc(OCC(=O)OC)c2c(-c3ccccc3)cc(=O)oc2c1	1	-14	0	8	-6	nt	nt	nt
COc1ccc(OC)c(S(=O)(=O)N(C)CC(=O)N2CCOCC2)c1	1	-10	3	-2	-17	nt	nt	nt
O=C(O)Cn1ccc2cc(S(=O)(=O)N3CCCCC3)ccc21	nt	-6	13	-3	-3	nt	nt	nt
CCN1C/C(=C/c2ccc(N3CCOCC3)cc2)C(=O)/C(=C/c2ccc(N3CCOCC3)cc2)C1	-2	23*	58*	-4	8	20	39*	34*
